In ChEMBL document CHEMBL5308504, “Tm Shift (DSF) assay results for EUbOPEN Chemogenomics Library” (2023):
Where “and” joins values, the source holds several entries; their conditions need not be identical. Equal entries are not always repeated.

Legend:
Conditions in all cases: Compound concentration 20.0 uM, Protein concentration 2.0 uM, Result type QC Liability
[1] = biological target: Cyclin-dependent kinase 2 (Homo sapiens) (UniProt P24941)
[2] = biological target: Casein kinase I isoform delta (Homo sapiens) (UniProt P48730)
Sequence of Casein kinase I isoform delta (Homo sapiens) (P48730 whole entry, looked up, canonical isoform): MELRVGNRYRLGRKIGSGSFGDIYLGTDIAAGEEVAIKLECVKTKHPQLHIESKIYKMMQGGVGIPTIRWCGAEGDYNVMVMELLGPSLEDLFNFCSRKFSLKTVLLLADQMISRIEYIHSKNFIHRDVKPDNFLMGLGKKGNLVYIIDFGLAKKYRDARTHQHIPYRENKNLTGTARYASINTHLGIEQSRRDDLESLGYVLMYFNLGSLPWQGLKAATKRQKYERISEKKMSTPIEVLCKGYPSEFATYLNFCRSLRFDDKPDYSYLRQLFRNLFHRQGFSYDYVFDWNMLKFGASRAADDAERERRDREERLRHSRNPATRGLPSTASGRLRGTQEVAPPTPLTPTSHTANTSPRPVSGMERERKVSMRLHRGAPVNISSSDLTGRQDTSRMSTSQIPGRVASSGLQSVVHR

[3] = biological target: Glycogen synthase kinase-3 beta (Homo sapiens) (UniProt P49841)
Sequence of Glycogen synthase kinase-3 beta (Homo sapiens) (P49841 whole entry, looked up): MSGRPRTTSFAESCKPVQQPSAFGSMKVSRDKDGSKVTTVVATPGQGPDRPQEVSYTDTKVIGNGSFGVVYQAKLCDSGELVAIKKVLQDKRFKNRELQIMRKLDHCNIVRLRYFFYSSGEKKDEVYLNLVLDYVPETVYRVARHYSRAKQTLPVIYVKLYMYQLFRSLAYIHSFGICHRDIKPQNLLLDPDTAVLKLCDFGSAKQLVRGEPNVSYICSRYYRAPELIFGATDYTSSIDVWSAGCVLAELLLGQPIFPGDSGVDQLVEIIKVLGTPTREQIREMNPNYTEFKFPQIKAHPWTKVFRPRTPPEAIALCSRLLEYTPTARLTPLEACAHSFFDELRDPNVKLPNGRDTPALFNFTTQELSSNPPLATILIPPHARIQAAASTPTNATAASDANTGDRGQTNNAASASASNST

[4] = biological target: Mitogen-activated protein kinase 1 (Homo sapiens) (UniProt P28482)
Sequence of Mitogen-activated protein kinase 1 (Homo sapiens) (P28482 whole entry): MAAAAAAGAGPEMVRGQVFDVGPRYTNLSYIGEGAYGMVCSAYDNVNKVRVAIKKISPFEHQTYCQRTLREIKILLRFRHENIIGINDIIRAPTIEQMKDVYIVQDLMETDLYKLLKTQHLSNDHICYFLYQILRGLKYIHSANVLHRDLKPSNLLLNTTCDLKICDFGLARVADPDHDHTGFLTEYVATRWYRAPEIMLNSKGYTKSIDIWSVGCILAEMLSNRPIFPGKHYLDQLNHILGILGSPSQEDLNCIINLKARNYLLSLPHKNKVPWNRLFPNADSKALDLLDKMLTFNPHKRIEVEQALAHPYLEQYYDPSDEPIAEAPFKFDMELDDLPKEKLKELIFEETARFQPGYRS

[5] = biological target: T1, Aurora kinase A (Homo sapiens) (UniProt O14965)
T1 sequence (whole entry): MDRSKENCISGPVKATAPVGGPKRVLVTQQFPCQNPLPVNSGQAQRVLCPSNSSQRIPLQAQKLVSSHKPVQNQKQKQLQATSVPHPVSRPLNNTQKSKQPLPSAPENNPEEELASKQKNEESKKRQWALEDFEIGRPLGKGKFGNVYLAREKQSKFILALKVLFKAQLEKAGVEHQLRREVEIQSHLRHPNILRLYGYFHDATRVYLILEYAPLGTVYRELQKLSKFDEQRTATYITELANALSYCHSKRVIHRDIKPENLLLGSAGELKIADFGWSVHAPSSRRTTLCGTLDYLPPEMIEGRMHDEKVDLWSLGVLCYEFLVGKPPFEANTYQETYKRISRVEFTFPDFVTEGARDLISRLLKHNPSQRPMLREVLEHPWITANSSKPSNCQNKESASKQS

[6] = biological target: Tyrosine-protein kinase ABL1 (Homo sapiens) (UniProt P00519)
Sequence of Tyrosine-protein kinase ABL1 (Homo sapiens) (P00519 whole entry): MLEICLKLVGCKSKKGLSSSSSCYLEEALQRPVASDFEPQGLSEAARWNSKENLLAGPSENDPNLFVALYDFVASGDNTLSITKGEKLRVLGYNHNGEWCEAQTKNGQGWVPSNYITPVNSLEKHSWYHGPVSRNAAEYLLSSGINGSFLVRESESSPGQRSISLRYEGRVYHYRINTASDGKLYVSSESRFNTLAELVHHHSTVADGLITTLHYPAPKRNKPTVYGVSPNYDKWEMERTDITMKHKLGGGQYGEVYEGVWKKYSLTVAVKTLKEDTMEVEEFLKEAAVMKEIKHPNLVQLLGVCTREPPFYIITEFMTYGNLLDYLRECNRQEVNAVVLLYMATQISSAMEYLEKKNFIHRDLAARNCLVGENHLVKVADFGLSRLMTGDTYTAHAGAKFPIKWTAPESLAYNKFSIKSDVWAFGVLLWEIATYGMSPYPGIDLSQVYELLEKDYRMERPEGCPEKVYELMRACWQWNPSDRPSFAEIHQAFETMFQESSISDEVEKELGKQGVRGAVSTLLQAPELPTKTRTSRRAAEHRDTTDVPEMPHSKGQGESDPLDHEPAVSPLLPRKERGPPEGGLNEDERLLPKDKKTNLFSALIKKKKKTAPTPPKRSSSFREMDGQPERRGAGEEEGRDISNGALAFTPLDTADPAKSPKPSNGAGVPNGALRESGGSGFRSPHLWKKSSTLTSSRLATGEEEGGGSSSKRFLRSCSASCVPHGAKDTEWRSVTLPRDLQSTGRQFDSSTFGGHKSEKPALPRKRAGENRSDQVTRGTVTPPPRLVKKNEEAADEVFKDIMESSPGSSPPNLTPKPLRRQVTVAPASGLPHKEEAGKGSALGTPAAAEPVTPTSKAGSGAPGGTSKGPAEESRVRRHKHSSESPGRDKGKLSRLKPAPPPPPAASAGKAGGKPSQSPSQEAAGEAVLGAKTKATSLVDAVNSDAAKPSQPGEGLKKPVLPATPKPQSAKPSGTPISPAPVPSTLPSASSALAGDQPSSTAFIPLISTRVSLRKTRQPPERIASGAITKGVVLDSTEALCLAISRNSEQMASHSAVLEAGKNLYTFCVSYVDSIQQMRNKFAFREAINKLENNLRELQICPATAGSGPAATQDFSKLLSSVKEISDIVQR

| SMILES | ΔTm [1] | ΔTm [2] | ΔTm [3] | ΔTm [4] | ΔTm [5] | ΔTm [6] |
| --- | --- | --- | --- | --- | --- | --- |
| CC1(C)C(=O)N([C@H]2CCc3c(O)cccc32)c2nc(Nc3cccc(CN4CCCC4)c3)ncc21 | 6.13 °C | 2.09 °C | 6.72 °C | 5.19 °C | 12.8 °C |  |
| COc1cc2ncnc(Nc3cccc(O)c3)c2cc1OC |  | 2.54 °C | 3.7 °C | 0.61 °C | 2.79 °C | 8.2 °C |
| Cc1ccc(-n2nc(C(C)(C)C)cc2NC(=O)Nc2ccc(OCCN3CCOCC3)c3ccccc23)cc1 | 1.17 °C and 1.39 °C | 3.31 °C and 1.35 °C | 3.17 °C and 2.68 °C | 0.43 °C and 1.14 °C | 0.18 °C and 0.11 °C |  |
| COc1cc(N2CCN(C)CC2)ccc1Nc1ncc2c(n1)N(C)c1ccccc1C(=O)N2CC(F)(F)F | -0.65 °C | 0.47 °C | -0.83 °C | 0.11 °C | 0.18 °C | 0.67 °C |
| Cc1cc(Cn2c(N3CC4(CNC4)C3)nc3c(N4CCN(C)CC4)cc(Cl)cc32)cc(C)c1F | 0.83 °C | 0.19 °C | 0.34 °C | 0.58 °C | 0.07 °C | 0.24 °C |
| Cc1cccc(-c2nn3c(c2-c2ccnc4ccc(C(N)=O)cc24)CCC3)n1 | 0.75 °C | 3.53 °C | 3.04 °C | 0.51 °C | -0.95 °C | 1.72 °C |
| O=C(Nc1ccc(OC(F)(F)Cl)cc1)c1cnc(N2CC[C@@H](O)C2)c(-c2cc[nH]n2)c1 | 1.08 °C | 0.99 °C | 0 °C | 0.21 °C | 0.17 °C |  |
| CN1CCN(c2ccc(Nc3ncc4cc5n(c4n3)C3(CCCCC3)CNC5=O)nc2)CC1 | 0 °C | -0.03 °C | 0.02 °C | 0.18 °C | 0.38 °C | 0.17 °C |
| CCc1cnn2c(NCc3ccc[n+]([O-])c3)cc(N3CCCCC3CCO)nc12 (configuration not stated) |  | 1.31 °C | 7.6 °C | 1.41 °C | -0.54 °C | 0.22 °C |
| CC1(C)CCC(CN2CCN(c3ccc(C(=O)NS(=O)(=O)c4ccc(NCC5CCOCC5)c([N+](=O)[O-])c4)c(Oc4cnc5[nH]ccc5c4)c3)CC2)=C(c2ccc(Cl)cc2)C1 | 1.18 °C | -0.88 °C | -0.99 °C | 0.48 °C | 0.44 °C | -0.27 °C |
| Cc1cc(CN)cc(C)c1-c1ncn(C)c1-c1ccnc2cc(F)ccc12 | 0.32 °C | 0.37 °C | -0.11 °C | 0.29 °C | 0.25 °C | -0.08 °C |
| COc1cc2c(cc1CC=C(C)C)C(=O)C[C@@H](c1ccc(O)cc1)O2 | 1.21 °C | 1.23 °C | -0.03 °C | 0.34 °C | -1.38 °C | 0.53 °C |
| Cc1cc(C)nc(Nc2ncc(C(=O)NCCc3c(C)[nH]c4ccccc34)cn2)c1 | 0.75 °C | -0.55 °C | -2.26 °C | -0.02 °C | 0.27 °C | -0.23 °C |
| c1ccc(C2CCN(c3cnc4c(N5CCOCC5)nccn34)CC2)cc1 | 0.19 °C | 0.18 °C | -0.6 °C | 0.57 °C | -0.14 °C | 0.01 °C |
| COc1ccc(N(C(=O)Nc2c(C)cccc2C)c2cc(Nc3ccc(N4CCN(C)CC4)cc3)ncn2)c(OC)c1 | 0.7 °C | 2.65 °C | 3.75 °C | 0.48 °C | 10.1 °C |  |
| Cc1cc(C2CCCNC2)ccc1Nc1ncc(Br)c(NCc2cccc3c2C(C)(C)C(=O)N3)n1 (configuration not stated) | 2.03 °C | 0.34 °C | 1.91 °C | 2.1 °C | 3.81 °C | 1.52 °C |
| CCN1CCN(Cc2ccc(Nc3ncc(F)c(-c4cc(F)c5nc(C)n(C(C)C)c5c4)n3)nc2)CC1 |  | 4.97 °C | 11.1 °C | 1.41 °C | 3.81 °C | 3.44 °C |
| COc1cc2ncnc(N[C@H](C)c3ccccc3)c2cc1OC1CCN(S(C)(=O)=O)CC1 | 0.54 °C | 0.38 °C | 0.09 °C | 0.1 °C | 0.05 °C | 1.29 °C |
| O=C1CCCN1CCNc1nc(Nc2ccc(Cl)c(Cl)c2)ncc1C(F)(F)F | 5.26 °C | 0.96 °C | 3.17 °C | 4.18 °C | 11.2 °C | 4.3 °C |
| COc1ccc(F)c(F)c1C(=O)c1cnc(NC2CCN(S(C)(=O)=O)CC2)nc1N |  | 0.3 °C | 7.07 °C | 0.27 °C | 0.02 °C | 0.33 °C |
| c1ccc(C(OC2CCN(CCCc3nnn[nH]3)CC2)c2ccccc2)cc1 | 0.54 °C | -0.14 °C | 0.65 °C | -0.05 °C | -0.34 °C | 0.21 °C |
| CC[C@@H]1C(=O)N(C)c2cnc(Nc3ccc(C(=O)NC4CCN(C)CC4)cc3OC)nc2N1C1CCCC1 | 0.58 °C |  | 0.02 °C | 0.15 °C | -0.18 °C | 1.51 °C |
| N#CN1CC[C@H](C(=O)Nc2nc3c(s2)CN(C(=O)CN=[N+]=[N-])CC3)C1 | 0.34 °C | 0.24 °C | -0.2 °C | 0.64 °C | -0.99 °C | 0.16 °C |
| O=C(NC1CCNCC1)c1n[nH]cc1NC(=O)c1c(Cl)cccc1Cl |  | 0.04 °C | 11.4 °C | -0.04 °C | -1.05 °C | 0.36 °C |
| CC[C@@H](C(=O)OC)n1c(=O)c2ccccc2n(Cc2cn(C)c3cccc(C)c23)c1=O | 0.06 °C | 0.32 °C | -0.47 °C | 0.23 °C | -0.05 °C | -0.76 °C |
| O=C(Cc1ccccc1)Nc1nnc(N2CC[C@@H]3[C@H]2CN3c2cccnn2)s1 | 0.43 °C | -0.16 °C | -0.46 °C | 0.3 °C | -0.66 °C | 0.18 °C |
| C1=Cc2ccccc2C(=C2CCN(CCCCc3nnn[nH]3)CC2)c2ccccc21 | 0.18 °C | -0.15 °C | 0.27 °C | -0.08 °C | -0.37 °C | -0.16 °C |
| CC(C)(C)c1cnc(CSc2cnc(NC(=O)C3CCNCC3)s2)o1 |  | 1.29 °C | 8.72 °C | 0.73 °C | 4.45 °C | 0.04 °C |
| COc1ccc(COc2ccc(Cc3cnc(N)nc3N)cc2OC)cc1 |  | -0.66 °C | -0.98 °C | 0.25 °C | -0.26 °C | -0.19 °C |
